Test results: PubChem BioAssay AID602252 (Broad Institute, 2012)
About 2,700 (0.9%) of roughly 300,000 compounds were called active. The sample holds actives, similar compounds and a random draw of the others, so the mix is not that of the screen.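 The calls were made as follows: active = mean inhibition of at least 30% with at least half of replicates also reaching 30%; inconclusive = no clear call, values can overlap the other calls; inactive = the rest.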

target: Golgi-associated PDZ and coiled-coil motif-containing protein (Homo sapiens) (UniProt Q9HD26); assay: blockade of CAL PDZ-reporter peptide interaction – biochemical, fluorescence polarization, untagged CAL PDZ, HTS, primary screen (AID 602252); conditions: purified CAL PDZ, TMR-peptide fluorescence polarization, 1 h; at 24.9 µM; active compounds read high;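 also: 0% = DMSO neutral control and 100% = excess unlabeled competitor peptide PRC23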

Compound | inhibition
O=C(CSc1cccc[n+]1[O-])c1ccc(-c2ccccc2)cc1 | 0.814% (inactive)
Cc1cc(=O)oc2cc(OCC(=O)Nc3nnc(C4CC4)s3)ccc12 | 51.4% (active)
C=CCn1c(SCc2ccccc2)nc2c1c(=O)[nH]c(=O)n2C | -10.1% (inactive)
CCOC(=O)c1ccc(NC(=S)Nc2cc(C)cc(C)n2)cc1 | -17% (inactive)
COc1cccc(NC(=O)C(=O)c2cn(CC(=O)N3CCOCC3)c3ccccc23)c1 | -2.58% (inactive)
O=C(Nc1cc(S(=O)(=O)Nc2ccc(Cl)cc2)ccc1O)c1ccc(F)cc1F | -2.45% (inactive)
CC1CCCCC1NCC(=O)Nc1ccccc1C(=O)Nc1ccccc1 (stereo not drawn) | -1.41% (inactive)
CSCCC(NS(=O)(=O)c1ccc(C)cc1)C(=O)N1CCCC1 (stereo not drawn) | 68.8% (active)
COc1cc(N=Cc2c(O)c3ccccc3oc2=O)c(OC)cc1Cl | 36.3% (active)
Cc1oc2nc(SCC(=O)Nc3ccc(S(N)(=O)=O)cc3)nc(NC(=O)c3ccccc3)c2c1C | 30.6% (active)
O=C(c1cc(S(=O)(=O)N2CCOCC2)ccc1Cl)N1CCOCC1 | -1.76% (inactive)
O=C(Cn1cnc2cc([N+](=O)[O-])ccc2c1=O)NC(=O)NCc1ccccc1 | 65.7% (active)
COc1ccc(-c2oc3ncn(Cc4ccco4)c(=N)c3c2-c2ccc(OC)cc2)cc1 | 36.1% (active)
O=C1OCC2=C1C(c1ccc(Cl)cc1)c1cc3c(cc1O2)OCO3 (stereo not drawn) | 7.51% (inactive)
COc1ccc(C(=O)NCC(=O)N/N=C/c2ccc([N+](=O)[O-])s2)cc1OC | 1.89% (inactive)
COc1ccc(CNCCCn2cnc3c(OCc4ccccc4)ncnc32)cc1 | -2.18% (inactive)
Nc1ncnc2c1ncn2[C@@H]1O[C@H](CNS(=O)(=O)c2ccc(-c3ccno3)s2)[C@@H](O)[C@H]1O | -0.947% (inactive)
C=CCn1c(COc2ccccc2F)nnc1SCC(=O)N1CC(=O)Nc2ccccc21 | 56% (active)
COc1cc(/C=C/C(=O)OCC(=O)c2ccccc2)cc(OC)c1OC | -8.15% (inactive)
CN(C(=O)c1cccc(NC(=O)Cc2ccc(NC(=O)C3CCCN(C(=O)C4CCCC4)C3)cc2)c1)C1CCC1 (stereo not drawn) | 4.34% (inactive)
COc1ccc(CNCCCNCc2ccc(OC)c(OC)c2)cc1OC | 2.4% (inactive)
Cc1ccccc1NCC(=O)N/N=C\c1ccc([N+](=O)[O-])s1 | -2.26% (inactive)
COc1ccc(NC(=O)NCc2ccc3c(c2)OCO3)c(OC)c1 | -1.76% (inactive)
CCOC(=O)c1ccccc1NC(=O)CSc1nc2c(sc(=S)n2CC)c(=O)[nH]1 | -5.33% (inactive)

Compound | inhibition
C=CCNC(=S)N1CCN(CCN=Cc2c(C)[nH]n(-c3ccc([N+](=O)[O-])cc3)c2=O)CC1 | -1.05% (inactive)
COc1ccccc1C(=O)Nc1ccc(C)c(S(=O)(=O)N2CCCCC2)c1 | -7.43% (inactive)
O=C(CNCCO)NC12CC3CC(CC(C3)C1)C2 | 40.5% (active)
O=C(N[C@@H]1C/C=C\C[C@@H](CC(=O)N(CCO)Cc2ccccc2)C(=O)N[C@H](Cc2ccccc2)COC1=O)OCC1c2ccccc2-c2ccccc21 | 14.1% (inactive)
O=C(Nc1c(Br)cc2c(c1Br)Cc1cc([N+](=O)[O-])ccc1-2)C(Cl)Cl | -7.68% (inactive)
O=C1CC2(CCCC2)C(=O)N1CN1CCN(S(=O)(=O)c2ccc(F)cc2F)CC1 | -4.29% (inactive)
COc1ccc(S(=O)(=O)Nc2ccc(O)c(Sc3nc4ccccc4s3)c2)cc1 | 40.1% (active)
COc1cc2c(cc1OC)C1C(=O)c3cc(OS(C)(=O)=O)c(OC)cc3C1N(C)C2=O (stereo not drawn) | -1.26% (inactive)
COc1cc(/C=C2/C(=O)ON=C2C)ccc1OCc1cccc(F)c1 | 40.4% (active)
COC1C(CO)OC(n2cnc3c(=S)nc(N)[nH]c32)C1O (stereo not drawn) | -4.66% (inactive)
OC(CNCCc1ccc(Cl)cc1Cl)COc1ccccc1 (stereo not drawn) | 64.2% (active)
CCCCN1CC(CO)Oc2cccc(F)c2S1(=O)=O (stereo not drawn) | -3.69% (inactive)
O=C(NCCN1CCOC1=O)C1CCC(=O)N(CCc2ccc(Cl)cc2)C1 (stereo not drawn) | -3.91% (inactive)
CS(=O)(=O)N1CCc2cc(C(=O)Nc3ccccc3Br)ccc21 | -1.26% (inactive)
O=[N+]([O-])c1cccc(C=NN=Cc2ccccc2O)c1 | 6.22% (inactive)
CN1CCC(N(C)C(=O)c2ccc(Cl)c(S(=O)(=O)Nc3ccc(Cl)cc3)c2)CC1 | 4.93% (inactive)
O=S(=O)(NCCc1ccccn1)c1cc(Cl)cc(Cl)c1O | -0.874% (inactive)
Cc1ccc(NC(=O)C2CCC(C(C)(C)C)CC2)cc1S(=O)(=O)N1CCOCC1 (stereo not drawn) | -5.24% (inactive)
CC(C)(C)C(=O)Nc1cccc(-c2ccc[nH]2)n1 | -1.63% (inactive)
Cc1ccc(S(=O)Cc2ccc(C(=O)N3CCN(C4CCCCC4)CC3)o2)cc1 (stereo not drawn) | -1.71% (inactive)
COc1cccc(/C=C2/SC(=S)N(CC(=O)NC3C=CS(=O)(=O)C3)C2=O)c1 (stereo not drawn) | -6.25% (inactive)
O=C(OCC(=O)N1CCN(c2ccccc2)CC1)c1ccc([N+](=O)[O-])s1 | 4.92% (inactive)
CN(C)CCNC(=O)c1ccc(Cl)c2cc3ccccc3nc12 | -3.6% (inactive)
O=C1OC(Oc2ccc(Br)cc2)(c2ccccc2)c2ccccc21 (stereo not drawn) | -1.95% (inactive)

Compound | inhibition
CCCCN(CC(=O)Nc1cccc(S(=O)(=O)N2CCCC2)c1)Cc1nc2ccccc2c(=O)[nH]1 | -3.98% (inactive)
CCCCc1nnc(NC(=O)CS(=O)(=O)Cc2ccccc2)s1 | 30.2% (active)
Cc1nn(-c2ncccn2)c2c1C(=O)CC(C)(C)C2Br (stereo not drawn) | 0.781% (inactive)
COc1ccc(NC(=O)C(C)N2c3cccc4cccc(c34)S2(=O)=O)c(OC)c1 (stereo not drawn) | 62.5% (active)
COc1ccc(CC(=O)N[C@@H]2c3cc(OC)c(OC)cc3C[C@H]2OCc2ccccc2)cc1 | -0.172% (inactive)
C=CCN1C=C(C(=O)c2ccccc2)C(=O)CC1 | 6.82% (inactive)
COc1cc(OC)cc(-c2cc3ccc(F)cc3cn2)c1 | -1.91% (inactive)
O=C(NN=Cc1ccccc1O)NN=Cc1ccccc1O | -7.2% (inactive)
COc1ccccc1-c1nnc2n1N=C(c1ccc(OC(F)F)c(OCC3CC3)c1)CS2 | -1.27% (inactive)
CN(C)S(=O)(=O)c1cccc(NC(=S)NCc2ccc3c(c2)OCO3)c1 | -4.92% (inactive)
O=C(NCCc1ccccc1)c1cccc(NC(=O)c2ccccc2)c1 | -3.44% (inactive)
CN(CCc1ccccc1)C(=O)c1cccc(NC(=O)Cc2ccc([N+](=O)[O-])cc2)c1 | 0.702% (inactive)
CCc1cc(C(=O)Nc2nnc(C3CC3)s2)sc1C | -1.8% (inactive)
O=C(c1cc(COc2cccc(C(F)(F)F)c2)on1)N1CCSCC1 | -4.68% (inactive)
CCNC(=S)Nc1ccc(OC(F)(F)F)cc1 | -0.766% (inactive)
CN(C)c1ccc(CSc2ccccc2)cc1 | -6.85% (inactive)
O=C(CSc1cccc[n+]1[O-])c1ccc(Cl)cc1 | 51.8% (active)
COc1ccc(OCc2cc(C(=O)N3CCCC3)no2)c2ccccc12 | -4.16% (inactive)
O=C1C=CN2CCCC2CC1 (stereo not drawn) | -1.74% (inactive)
COc1cccc(NC(=O)N2CCC(NC(=O)C(Cc3cccc(C)c3)NC(C)=O)CC2)c1 (stereo not drawn) | -5.2% (inactive)
O=C1/C(=C\c2ccc(O)cc2)CCC1CNc1ccc(Cl)cc1 (stereo not drawn) | -2.09% (inactive)
O=C(Cc1cccs1)N/N=C/c1ccc(OCc2ccccc2)cc1 | -1.99% (inactive)
CC(C)(C)OC(=O)N1CCC(C(=O)Nc2cccc(C(=O)NCCc3ccccc3)c2)CC1 | -2.65% (inactive)
CC(C)OC(=O)c1c(NC(=O)c2ccco2)sc2c1CCCC2 | -1.93% (inactive)

Compound | inhibition
CCc1ccc(OC(C)C(=O)Nc2ccc(S(=O)(=O)Nc3cc(C)on3)cc2)cc1 (stereo not drawn) | -5.02% (inactive)
Clc1ccc(C[n+]2cc(-c3ccc(Cl)cc3)n3c2CCC3)cc1 | 36.9% (active)
Cn1cncc1C#Cc1c(-c2ccsc2)sc2ccccc12 | -4.14% (inactive)
O=C(COc1ccc(/C=N/NC(=O)c2ccc(O)cc2)cc1)Nc1ccc([N+](=O)[O-])cc1 | -1.35% (inactive)
COc1ccc(CCNC(=O)c2ccc3c(c2)NC(=O)C(N2CCOCC2)S3)cc1OC (stereo not drawn) | -1.17% (inactive)
CCOC(=O)c1sc2nc(C)[nH]c(=O)c2c1C | -5.61% (inactive)
O=C(C1CCN(C2CCN(Cc3cccc4c3OCO4)CC2)CC1)N1CCOCC1 | 37.8% (active)
COc1cc(/C=N/N2CCN(c3ccccc3)CC2)ccc1OC(C)=O | 4.07% (inactive)
Oc1ccc(-c2nc3ccccc3nc2-c2ccc(O)cc2O)c(O)c1 | 89% (active)
COc1cc(C)ccc1OCC(=O)OCC(=O)c1ccc[nH]1 | 3.54% (inactive)
CCOC(=O)c1c(-c2ccccc2)csc1NC(=S)NC(=O)c1ccccc1 | -5.36% (inactive)
COc1ccc(CNC(=O)COc2ccccc2C(=O)c2cnn(-c3ccccc3)c2)cc1OC | -9.89% (inactive)
CC/C(=C(/c1ccccc1)c1ccc(OCC[N+](C)(C)C)cc1)c1ccccc1 | 5.44% (inactive)
CC1(c2ccc3ccccc3c2)NC(=O)NC1=O (stereo not drawn) | -8.76% (inactive)
Cc1cccc(NC(=S)N2CCC(C(=O)c3ccc(F)cc3)CC2)c1 | -2.74% (inactive)
CN1c2ccc(C=O)c3c(C=O)ccc(c23)N(C)C1(C)C | 67% (active)
Cc1noc(NS(=O)(=O)c2ccc(NC(=O)C34CCC(CC3)C4)cc2)c1C | -5.91% (inactive)
C/C(=C\c1ccco1)CN1CCC(N2CCC(C(=O)N3CCOCC3)CC2)CC1 | 5.25% (inactive)
O=C(NCc1ccccc1Cl)C1CCN(S(=O)(=O)N2CCOCC2)CC1 | 137% (active)
CCN(CC(=O)NCc1ccc(Cl)cc1)C(=O)CSc1ccccc1 | 62.6% (active)
C=CC(=O)Nc1ccc(Nc2ccnc(Nc3ccc(N4CCN(C)CC4)cc3)n2)cc1 | -0.863% (inactive)
